The text below walks through data of the supplement of paper PMC9950053.

Structures are written as SMILES. Where a name gives a salt, the structure may show the parent alone.

The subject of this experiment is Danio rerio larvae (5 dpf). Nature of the experiment: excitability (activity period 17 minus period 16, 1-s interval sound) minus DMSO control (percentage points); higher = more acoustic excitability than DMSO larvae. The conditions noted are these: 10 µM; exposure time: 3 h pre-incubation + 3 h imaging. Here is the method: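 Wild-type 5 dpf zebrafish larvae (n=48 per drug, 96-well plates, 28.5 °C) were exposed to Tocris FDA-approved library compounds at 10 µM (0.1% DMSO) for 3 h before and 3 h during imaging. Images were taken every 6 s during visual (moving coloured lines) and acoustic stimuli, and larvae were tracked with the DeepLabCut-based Z-LaP Tracker. Each behavioural measure is the treated-group mean minus the DMSO vehicle control mean (n=844), in percentage points. This mapping covers compounds with 4-character plate codes.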
`CN1CC[C@@H](NC(=O)Nc2ccc(C#N)cc2)C[C@@H]1c1nc2ccccc2[nH]1`: the excitability stood at 6.95.

For `CCCCCCCCc1ccc(CCC(N)(CO)CO)cc1`, the excitability was 14.6.

For the compound `Cc1nc(-c2ccc(OCC(C)C)c(C#N)c2)sc1C(=O)O` [Febuxostat], the excitability was -0.805.

For the compound `C=C1[C@H](CO)[C@@H](O)C[C@@H]1n1cnc2c(=O)[nH]c(N)nc21` [Entecavir], the excitability is -0.589.

As for `Cc1c(-c2ccc(O)cc2)n(Cc2ccc(OCCN3CCCCCC3)cc2)c2ccc(O)cc12` [Bazedoxifene acetate], the excitability was 15.4.

`CC1CNc2c(cccc2S(=O)(=O)N[C@@H](CCCNC(=N)N)C(=O)N2CC[C@@H](C)C[C@@H]2C(=O)O)C1` (stereo not given in full) [Argatroban]: the excitability was 0.775.

For the compound `CCN(CC)CCNC(=O)c1c(C)[nH]c(/C=C2\C(=O)Nc3ccc(F)cc32)c1C` [Sunitinib malate], the excitability amounted to 15.8.

In the case of `NC(=O)N1c2ccccc2C=Cc2ccccc21` [Carbamazepine], the excitability came to 1.07.

Consider `CCOC(=O)C1=C(C)NC(C)=C(C(=O)OC)C1c1cccc(Cl)c1Cl` (stereo not given) [Felodipine], for which the excitability was -10.3.

As for `CCCCNc1cc(C(=O)O)cc(S(N)(=O)=O)c1Oc1ccccc1` [Bumetanide], the excitability was 7.06.

On to `Cc1nnc(C(C)C)n1C1C[C@H]2CC[C@@H](C1)N2CC[C@H](NC(=O)C1CCC(F)(F)CC1)c1ccccc1` (stereo in doubt) [Maraviroc], for which the excitability came to 6.13.

Take `CN1CC2c3ccccc3Oc3ccc(Cl)cc3C2C1` (stereo not given) [Asenapine maleate]: the excitability was 14.2.

For the compound `O=C(Nc1c(Cl)cncc1Cl)c1ccc(OC(F)F)c(OCC2CC2)c1` [Roflumilast], the excitability was 13.4.

As for `NS(=O)(=O)Cc1noc2ccccc12` [Zonisamide], the excitability is 4.75.

As for `Nc1cccc2c1CN(C1CCC(=O)NC1=O)C2=O` (stereo not given) [Lenalidomide], the excitability was -1.97.

Consider `COc1cc(Nc2c(C#N)cnc3cc(OCCCN4CCN(C)CC4)c(OC)cc23)c(Cl)cc1Cl` [Bosutinib], for which the excitability came to 7.41.

For `CN/C(=N\CCSCc1nc[nH]c1C)NC#N` [Cimetidine], the excitability is -2.33.

As to `CC(C)c1ccc2oc3nc(N)c(C(=O)O)cc3c(=O)c2c1` [Amlexanox], the excitability amounted to 5.26.

Consider `CN(CCOc1ccc(NS(C)(=O)=O)cc1)CCc1ccc(NS(C)(=O)=O)cc1` [Dofetilide], for which the excitability is 6.73.

As to `Cc1cc(C2CCCCC2)n(O)c(=O)c1` [Ciclopirox], the excitability worked out at 5.61.

Turning to `CC1=Nc2ccc(Cl)cc2S(=O)(=O)N1` [Diazoxide], the excitability was determined as 3.88.

With `CCOC(=O)C1=C(COCCN)NC(C)=C(C(=O)OC)C1c1ccccc1Cl` (stereo not given) [Amlodipine besylate], the excitability turned out to be 1.82.

Turning to `COc1ccc(Cl)cc1C(=O)NCCc1ccc(S(=O)(=O)NC(=O)NC2CCCCC2)cc1` [Glibenclamide], the excitability came to 2.33.

As to `CC(C)c1nc(CN(C)C(=O)N[C@H](C(=O)N[C@@H](Cc2ccccc2)C[C@H](O)[C@H](Cc2ccccc2)NC(=O)OCc2cncs2)C(C)C)cs1` [Ritonavir], the excitability came out at 8.43.

For `CC(=O)O[C@]1(C(C)=O)CC[C@H]2[C@@H]3C=C(C)C4=CC(=O)CC[C@]4(C)[C@H]3CC[C@@]21C` [Megestrol Acetate], the excitability came out at 12.4.

On to `Cc1ccc(N(CC2=NCCN2)c2cccc(O)c2)cc1` [Phentolamine Mesylate], for which the excitability stood at 15.6.

For the compound `CCc1c2c(nc3ccc(OC(=O)N4CCC(N5CCCCC5)CC4)cc13)-c1cc3c(c(=O)n1C2)COC(=O)[C@]3(O)CC`, the excitability was 8.99.

On to `C[C@H](Cc1cc2c(c(C(N)=O)c1)N(CCCO)CC2)NCCOc1ccccc1OCC(F)(F)F` [Silodosin], for which the excitability stood at 22.6.

Turning to `Clc1ccccc1C(c1ccccc1)(c1ccccc1)n1ccnc1` [Clotrimazole], the excitability stood at 11.3.

As to `CN(C)CCc1c[nH]c2ccc(Cn3cncn3)cc12` [Rizatriptan benzoate], the excitability was -0.877.

With `CC(=O)NC[C@H]1CN(c2ccc(N3CCOCC3)c(F)c2)C(=O)O1` [Linezolid], the excitability turned out to be 6.87.

For the compound `C/C(O)=C(\C#N)C(=O)Nc1ccc(C(F)(F)F)cc1` [Teriflunomide], the excitability is 9.34.

Take `CCCCC(=O)N(Cc1ccc(-c2ccccc2-c2nnn[nH]2)cc1)[C@H](C(=O)O)C(C)C` [Valsartan]: the excitability is -1.67.

In the case of `CCc1ccc(CCOc2ccc(CC3SC(=O)NC3=O)cc2)nc1` (stereo not given) [Pioglitazone hydrochloride], the excitability was 9.48.

In the case of `CC(C)n1c(/C=C/C(O)CC(O)CC(=O)O)c(-c2ccc(F)cc2)c2ccccc21` (stereo not given) [Fluvastatin sodium], the excitability was 3.75.

For the compound `C[C@]12CCC(=O)C=C1CC[C@@H]1[C@@H]2[C@@H](O)C[C@@]2(C)[C@H]1CC[C@]2(O)C(=O)CO` [Hydrocortisone], the excitability came to 3.96.

Consider `CCOC(=O)N1CCC(=C2c3ccc(Cl)cc3CCc3cccnc32)CC1` [Loratidine], for which the excitability was -3.25.

Turning to `Cc1cccc(CN2CCN(C(c3ccccc3)c3ccc(Cl)cc3)CC2)c1` (stereo not given) [Meclizine dihydrochloride], the excitability is 8.17.

For the compound `CO[C@H]1/C=C/O[C@@]2(C)Oc3c(C)c(O)c4c(O)c(c5c(nc6cc(C)ccn65)c4c3C2=O)NC(=O)/C(C)=C\C=C\[C@H](C)[C@H](O)[C@@H](C)[C@@H](O)[C@@H](C)[C@H](OC(C)=O)[C@@H]1C` [Rifaximin], the excitability came to 5.77.

Consider `N[C@@H]1[C@H]2CN(c3nc4c(cc3F)c(=O)c(C(=O)O)cn4-c3ccc(F)cc3F)C[C@@H]12` [Trovafloxacin mesylate], for which the excitability stood at 12.2.
